Test results from PubChem BioAssay AID1159580 (chemical genetic matrix, 2015).
Screen size: about 5,500 compounds; about 2,000 (36%) were called active. Roughly 18% stayed inconclusive and do not appear here. No stated cut-off is given here; in the data, active means normalized growth mostly below about 0.91 (no sharp cut-off); inconclusive means no clear call, values can overlap the other calls; inactive means mostly above about 0.92. This is one part of the list.

Experiment: chemical genetic growth profiling, strain panel (AID 1159580);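 further: tested at 20 µM; growth read once vehicle control cultures reached saturation at 30 °C; 1 = growth at the plate median or of vehicle wells; lower values mean less growth of the strain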
Conditions: growth OD

Measured: normalized growth

NC[C@H]1O[C@H](O[C@H]2C(O[C@@H]3O[C@H](CO)[C@@H](O)[C@H]3O)[C@@H](O)[C@H](N)C[C@@H]2N)[C@H](N)[C@@H](O)[C@@H]1O (some centres not stated)
inactive: S. cerevisiae deletion strains, locus YJR075W, strain HOC1, active compounds read low 0.987 | S. cerevisiae deletion strains, locus YKL009W, strain mrt4, active compounds read low 0.995 | S. cerevisiae deletion strains, locus YKL068W, active compounds read low 0.99 | S. cerevisiae deletion strains, locus YKL085W, strain MDH1 (second series), active compounds read low 1 | S. cerevisiae deletion strains, locus YKL085W, strain MDH1, active compounds read low 1 | S. cerevisiae deletion strains, locus YKL160W, strain elf1, active compounds read low 1.01 | S. cerevisiae deletion strains, locus YKL190W, strain CNB1, active compounds read low 1.02 | S. cerevisiae deletion strains, locus YKR001C, strain vps1, active compounds read low 0.976 | S. cerevisiae deletion strains, locus YKR026C, strain gcn3, active compounds read low 0.982 | S. cerevisiae deletion strains, locus YKR091W, strain srl3, active compounds read low 0.993 | S. cerevisiae deletion strains, locus YLL001W, strain dnm1, active compounds read low 1 | S. cerevisiae deletion strains, locus YLL026W, active compounds read low 0.984 | S. cerevisiae deletion strains, locus YLL041C, strain sdh2, active compounds read low 0.995 | S. cerevisiae deletion strains, locus YLR027C, strain aat2, active compounds read low 1 | S. cerevisiae deletion strains, locus YLR039C, strain RIC1, active compounds read low 0.989 | S. cerevisiae deletion strains, locus YLR058C, strain SHM2, active compounds read low 0.99 | S. cerevisiae deletion strains, locus YLR102C, strain apc9, active compounds read low 0.999 | S. cerevisiae deletion strains, locus YLR113W, strain HOG1, active compounds read low 1.03 | S. cerevisiae deletion strains, locus YLR221C, strain rsa3, active compounds read low 1 | S. cerevisiae deletion strains, locus YLR258W, strain gsy2, active compounds read low 0.995 | S. cerevisiae deletion strains, locus YLR262C, strain YPT6 (second series), active compounds read low 1.01 | S. cerevisiae deletion strains, locus YLR262C, strain YPT6, active compounds read low 0.997 | S. cerevisiae deletion strains, locus YLR268W, strain sec22, active compounds read low 0.955 | S. cerevisiae deletion strains, locus YLR320W, strain mms22, active compounds read low 0.991 | S. cerevisiae deletion strains, locus YLR330W, strain CHS5, active compounds read low 0.997 | S. cerevisiae deletion strains, locus YLR342W, strain FKS1 (second series), active compounds read low 1.03 | S. cerevisiae deletion strains, locus YLR342W, strain FKS1, active compounds read low 1 | S. cerevisiae deletion strains, locus YLR357W, strain rsc2, active compounds read low 0.967 | S. cerevisiae deletion strains, locus YLR370C, strain arc18, active compounds read low 0.998 | S. cerevisiae deletion strains, locus YLR371W, strain rom2, active compounds read low 0.987 | S. cerevisiae deletion strains, locus YLR384C, strain iki3, active compounds read low 0.985 | S. cerevisiae deletion strains, locus YLR418C, strain cdc73, active compounds read low 0.975 | S. cerevisiae deletion strains, locus YML016C, strain PPZ1, active compounds read low 0.992 | S. cerevisiae deletion strains, locus YML032C, strain rad52, active compounds read low 0.979 | S. cerevisiae deletion strains, locus YML120C, strain ndi1, active compounds read low 1.01 | S. cerevisiae deletion strains, locus YML124C, strain tub3, active compounds read low 0.993 | S. cerevisiae deletion strains, locus YMR058W, strain fet3, active compounds read low 1 | S. cerevisiae deletion strains, locus YMR078C, strain ctf18, active compounds read low 0.99 | S. cerevisiae deletion strains, locus YMR125W, strain sto1, active compounds read low 0.963 | S. cerevisiae deletion strains, locus YMR129W, active compounds read low 0.981 | S. cerevisiae deletion strains, locus YMR205C, strain PFK2, active compounds read low 0.962 | S. cerevisiae deletion strains, locus YMR223W, strain ubp8, active compounds read low 1.01 | S. cerevisiae deletion strains, locus YMR231W, strain pep5, active compounds read low 1 | S. cerevisiae deletion strains, locus YMR263W, strain SAP30, active compounds read low 0.995 | S. cerevisiae deletion strains, locus YMR307W, strain GAS1, active compounds read low 0.997 | S. cerevisiae deletion strains, locus YNL067W, strain RPL9B, active compounds read low 0.984 | S. cerevisiae deletion strains, locus YNL071W, strain lat1, active compounds read low 1.01 | S. cerevisiae deletion strains, locus YNL128W, strain TEP1, active compounds read low 0.994 | S. cerevisiae deletion strains, locus YNL153C, strain GIM3, active compounds read low 0.993 | S. cerevisiae deletion strains, locus YNL183C, strain NPR1, active compounds read low 0.974 | S. cerevisiae deletion strains, locus YNL209W, strain ssb2, active compounds read low 1 | S. cerevisiae deletion strains, locus YNL233W, strain BNI4, active compounds read low 0.981 | S. cerevisiae deletion strains, locus YNL248C, strain rpa49, active compounds read low 1.01 | S. cerevisiae deletion strains, locus YNL250W, strain rad50, active compounds read low 0.987 | S. cerevisiae deletion strains, locus YNL271C, strain bni1, active compounds read low 0.99 | S. cerevisiae deletion strains, locus YNL298W, strain CLA4, active compounds read low 0.981 | S. cerevisiae deletion strains, locus YNL307C, strain MCK1, active compounds read low 0.989 | S. cerevisiae deletion strains, locus YNL322C, strain KRE1 (second series), active compounds read low 0.987 | S. cerevisiae deletion strains, locus YNL322C, strain KRE1, active compounds read low 1 | S. cerevisiae deletion strains, locus YNR049C, strain mso1, active compounds read low 0.997 | S. cerevisiae deletion strains, locus YNR052C, strain pop2, active compounds read low 0.992 | S. cerevisiae deletion strains, locus YOL006C, strain TOP1, active compounds read low 0.988 | S. cerevisiae deletion strains, locus YOL012C, strain htz1 0.933 | S. cerevisiae deletion strains, locus YOL147C, strain pex11, active compounds read low 0.989 | S. cerevisiae deletion strains, locus YOR001W, strain rrp6, active compounds read low 1 | S. cerevisiae deletion strains, locus YOR061W, strain CKA2, active compounds read low 0.997 | S. cerevisiae deletion strains, locus YOR069W, strain VPS5, active compounds read low 0.988 | S. cerevisiae deletion strains, locus YOR070C, strain gyp1, active compounds read low 1 | S. cerevisiae deletion strains, locus YOR080W, strain dia2, active compounds read low 0.987 | S. cerevisiae deletion strains, locus YOR083W, strain WHI5, active compounds read low 1.01 | S. cerevisiae deletion strains, locus YOR106W, strain vam3, active compounds read low 1 | S. cerevisiae deletion strains, locus YOR136W, strain idh2, active compounds read low 0.995 | S. cerevisiae deletion strains, locus YOR144C, strain elg1, active compounds read low 0.985 | S. cerevisiae deletion strains, locus YOR184W, strain ser1, active compounds read low 0.975 | S. cerevisiae deletion strains, locus YOR231W, strain MKK1, active compounds read low 0.975 | S. cerevisiae deletion strains, locus YOR265W, strain rbl2, active compounds read low 0.991 | S. cerevisiae deletion strains, locus YOR270C, strain vph1, active compounds read low 1.01 | S. cerevisiae deletion strains, locus YOR290C, strain snf2, active compounds read low 0.957 | S. cerevisiae deletion strains, locus YOR316C, strain cot1, active compounds read low 0.994 | S. cerevisiae deletion strains, locus YPL051W, strain arl3, active compounds read low 1.01 | S. cerevisiae deletion strains, locus YPL055C, strain LGE1, active compounds read low 1.04 | S. cerevisiae deletion strains, locus YPL078C, strain atp4, active compounds read low 1.01 | S. cerevisiae deletion strains, locus YPL106C, strain sse1, active compounds read low 0.951 | S. cerevisiae deletion strains, locus YPL240C, strain hsp82, active compounds read low 1.01 | S. cerevisiae deletion strains, locus YPL241C, strain CIN2, active compounds read low 1 | S. cerevisiae deletion strains, locus YPL256C, strain CLN2, active compounds read low 0.986 | S. cerevisiae deletion strains, locus YPR119W, strain clb2, active compounds read low 1 | S. cerevisiae deletion strains, locus YPR141C, strain kar3, active compounds read low 0.978 | S. cerevisiae deletion strains, locus YPR163C, strain tif3, active compounds read low 0.989 | S. cerevisiae deletion strains, locus YPR167C, strain met16, active compounds read low 0.991 | S. cerevisiae deletion strains, strain wtn01, active compounds read low 0.956 | S. cerevisiae strains, strain wild type, active compounds read low 1
